Drawing on PubChem BioAssay (EPA / NIEHS), this text covers outcome and AC50 for 13 compounds.

The nature of test [1]: ATG_NRF2_ARE_CIS: Attagene CIS-FACTORIAL HepG2 Assay for human Nuclear Factor Erythroid 2 Related Factor 2 (NFR2) response to Antioxidant Response Elements (ARE) (AID 2282992).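 For AC50: reporter mRNA level measured by RT-PCR and capillary electrophoresis fluorescence.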 Conditions: HepG2 Attagene ARE/NRF2 reporter, transcription factor activity; actives raise or lower the signal. An outline of the steps:
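Readout: reporter mRNA quantified by RT-PCR plus FAM-labelled primer extension, HpaI digestion and capillary electrophoresis, 24 h after dosing transfected HepG2 cells. Gain or loss of signal is fitted bidirectionally against DMSO baseline.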

Test [2] in a line: ATG_Oct_MLP_CIS: Attagene CIS-FACTORIAL HepG2 Assay for human Octamer-Binding Transcription Factor (Oct) (AID 2282993). Conditions: HepG2 Attagene cis-factorial Oct reporter, mRNA; actives raise or lower the signal. The method in brief:
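HepG2 cells transiently transfected with cis-promoter-driven multiplexed reporter transcription units, dosed for 24 h. Reporter mRNA quantified by RT-PCR, fluorescent labelling, HpaI digestion and capillary electrophoresis; bidirectional fits versus DMSO baseline.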

In test [3] the target is Cellular tumor antigen p53 (Homo sapiens) (UniProt P04637). The experiment in a line: ATG_p53_CIS: Attagene CIS-FACTORIAL HepG2 Assay for human p53 Transcription Factor (AID 2282994). Conditions: HepG2 p53 cis-element reporter, Attagene mRNA; actives raise or lower the signal. An outline of the steps:
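Read-out: reporter mRNA by RT-PCR plus capillary electrophoresis with fluorescence detection. Human HepG2 liver cells carried transfected multi-reporter cis-element constructs, dosed 24 h. Gain or loss of signal fitted bidirectionally against DMSO control.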

Test [4] in a line: BSK_3C_TissueFactor: BioMAP Diversity Plus: 3C Assay for Tissue Factor Biomarker Activity (AID 2282997). To be noted: BioMAP 3C HUVEC, tissue factor biomarker readout; actives raise or lower the signal. The method in brief:
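After a 24 h chemical exposure of primary human umbilical vein endothelial cells, Tissue Factor levels were quantified by ELISA.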

The nature of test [5]: BSK_3C_uPAR: BioMAP Diversity Plus: 3C Assay for Urokinase-type plasminogen activator receptor (uPAR) Biomarker Activity (AID 2282998). Conditions: BioMAP 3C HUVEC, uPAR biomarker ELISA; actives raise or lower the signal. An outline of the steps: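 Human umbilical vein endothelial primary cells were exposed to test chemical for 24 h. Cell-surface uPAR was then quantified by ELISA, and responses were fitted bidirectionally against DMSO as negative control and baseline.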
A general note: In an ELISA, binding on a coated surface is turned into a signal by an enzyme label.

Test [6] can be described thus: BSK_3C_VCAM1: BioMAP Diversity Plus: 3C Assay for Vascular cell adhesion molecule 1 (VCAM1) Biomarker Activity (AID 2282999). Conditions: BioMAP 3C HUVEC, VCAM1 ELISA, cytokine-stimulated; actives raise or lower the signal. An outline of the steps: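 Activity fitted in both directions relative to DMSO, with ELISA measurement of the surface marker on primary HUVEC (3C) at 24 h post-treatment; parallel SRB staining (0.1% SRB, TCA-fixed, 560 nm) flagged overt cytotoxicity.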

Test [7] can be described thus: BSK_4H_Eotaxin3: BioMAP Diversity Plus: 4H Assay for Eotaxin 3 Biomarker Activity (AID 2283000).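 For outcome: CCL26 protein level quantified by ELISA in parallel with SRB cytotoxicity check.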 Conditions: primary human endothelial cells (HUVEC); actives raise or lower the signal. The method in brief:
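Chemicals were added to human umbilical vein endothelium cultures, and Eotaxin-3 was quantified by ELISA at 24 h. Values were derived by bidirectional fitting with DMSO serving as negative control and activity baseline.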

Test [8] deals with human Peroxisome Proliferator-activated Receptor alpha (PPARa), PPARA (gene 5465) (UniProt Q07869). The experiment in a line: ATG_PPARa_TRANS: Attagene TRANS-FACTORIAL HepG2 Assay for human Peroxisome Proliferator-activated Receptor alpha (PPARa) (AID 2283001; active = hit-call score of the fitted dose curve at least 0.9, where 1 is the maximum). The method in brief: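 Transfected HepG2 cells treated with test chemical for 24 h. RNA isolated, reverse-transcribed with oligo(dT), PCR-amplified, FAM-labelled and HpaI-digested. Fragments sized by capillary electrophoresis; gain-of-signal fit relative to DMSO.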

Read-out in test [9]: Intercellular Adhesion Molecule 1 (ICAM1), ICAM1 (gene 3383)
The experiment in a line: BSK_3C_ICAM1: BioMAP Diversity Plus: 3C Assay for Intercellular Adhesion Molecule 1 (ICAM1) Biomarker Activity (AID 2283003). To be noted: primary human endothelial cells (HUVEC); actives raise or lower the signal. The method in brief:
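ELISA read-out of ICAM-1; HUVEC (primary human), 3C system, 24 h post-dosing; bidirectional fit vs DMSO baseline.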

For test [10], the target named is Retinoic acid receptor RXR-alpha (Homo sapiens) (UniProt P19793). The experiment in a line: ATG_RXRa_TRANS: Attagene TRANS-FACTORIAL HepG2 Assay for human Retinoid X Receptor alpha (RXRa) (AID 2283012; active = hit-call score of the fitted dose curve at least 0.9, where 1 is the maximum). The method in brief: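 Read-out: fluorescent reporter-transcript fragments quantified by capillary electrophoresis after RT-PCR. Transiently transfected HepG2 cells carrying GAL4-UAS reporters and NR-GAL4 chimeras were exposed to chemical for 24 h; activity scored as increase over DMSO.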

Test [11] deals with Peroxisome proliferator-activated receptor gamma (Homo sapiens) (UniProt P37231). The experiment in a line: ATG_PPARg_TRANS: Attagene TRANS-FACTORIAL HepG2 Assay for human Peroxisome Proliferator-activated Receptor-gamma (PPARg) (AID 2283007; active = hit-call score of the fitted dose curve at least 0.9, where 1 is the maximum). The method in brief:
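Human hepatoma HepG2, transient MRTU transfection, 24 h treatment. mRNA reporter signal by RT-PCR plus capillary electrophoresis, fluorescence detection; fitted for increase over DMSO negative control.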

Test [12] addresses Retinoic acid receptor alpha (Homo sapiens) (UniProt P10276). The experiment in a line: ATG_RARa_TRANS: Attagene TRANS-FACTORIAL HepG2 Assay for human Retinoic Acid Receptor alpha (RARa) (AID 2283005; active = hit-call score of the fitted dose curve at least 0.9, where 1 is the maximum). The method in brief: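 Reporter transcripts, measured by RT-PCR with fluorescent labeling and capillary electrophoresis after 24 h dosing, reflect activity of an exogenous human RARa–GAL4 fusion in transiently transfected HepG2. Fitted for increase relative to DMSO.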

A short description of test [13]: BSK_3C_Proliferation: Cell Proliferation Assessment in the BioMAP Diversity Plus: 3C Assay (AID 2283006). Conditions: primary human endothelial cells (HUVEC). The method in brief: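 HUVEC, sub-confluent; 48 h chemical exposure; 10% TCA fix, 0.1% SRB stain, A560 total protein. Gain or loss of signal fitted both directions vs DMSO control.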
In test [14] the target is human Retinoic Acid Receptor gamma (RARg), RARG (gene 5916) (UniProt P13631). Put plainly: ATG_RARg_TRANS: Attagene TRANS-FACTORIAL HepG2 Assay for human Retinoic Acid Receptor gamma (RARg) (AID 2283009; active = hit-call score of the fitted dose curve at least 0.9, where 1 is the maximum). The method in brief: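 Readout: reporter transcript levels via RT-PCR, 6-FAM primer-extension labelling, HpaI digestion and capillary electrophoresis. Cells: HepG2 carrying transfected RARg-GAL4 chimera plus UAS reporter set. Dosing 24 h; DMSO negative control.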

For test [15], the target named is human RAR-related Orphan Receptor beta (RORb), RORB (gene 6096) (UniProt Q92753). Put plainly: ATG_RORb_TRANS: Attagene TRANS-FACTORIAL HepG2 Assay for human RAR-related Orphan Receptor beta (RORb) (AID 2283010; active = hit-call score of the fitted dose curve at least 0.9, where 1 is the maximum). An outline of the steps:
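HepG2, transient MRTU transfection (GAL4-UAS reporters, exogenous NR-Gal4 chimeras); 24 h compound exposure; total RNA → RT-PCR → 6-FAM primer extension → HpaI digest → CE fluorescence. Positive direction vs DMSO baseline.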

The target in test [16] is human RAR-related Orphan Receptor gamma (RORg), RORC (gene 6097) (UniProt P51449). Put plainly: ATG_RORg_TRANS: Attagene TRANS-FACTORIAL HepG2 Assay for human RAR-related Orphan Receptor gamma (RORg) (AID 2283011; active = hit-call score of the fitted dose curve at least 0.9, where 1 is the maximum). The method in brief: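 First, HepG2 liver cells were transfected with GAL4-UAS-driven reporter constructs and the RORg-Gal4 fusion. Next, they were treated with chemical for 24 h. Finally, reporter mRNA was quantified by RT-PCR and capillary electrophoresis, with upward activity fitted against DMSO.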

The target of test [17] is human Retinoic Acid Receptor beta (RARb), RARB (gene 5915) (UniProt P10826). Put plainly: ATG_RARb_TRANS: Attagene TRANS-FACTORIAL HepG2 Assay for human Retinoic Acid Receptor beta (AID 2283004; active = hit-call score of the fitted dose curve at least 0.9, where 1 is the maximum). An outline of the steps:
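Transient transfection of HepG2 with multiple reporter units → chemical dosing, 24 h → total RNA isolation → RT with oligo(dT) → reporter-specific PCR, 6-FAM primer extension, HpaI digest → capillary electrophoresis. Positive direction vs DMSO control.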

Test [18] addresses Nuclear receptor subfamily 1 group I member 2 (Homo sapiens) (UniProt O75469). Put plainly: ATG_PXR_TRANS: Attagene TRANS-FACTORIAL HepG2 Assay for human Pregnane X Receptor (PXR) (AID 2283008; active = hit-call score of the fitted dose curve at least 0.9, where 1 is the maximum). An outline of the steps:
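Trans-factorial format: exogenous NR-Gal4 fusion activity, not endogenous factor, in transfected human HepG2 liver cells. After 24 h dosing, RNA isolated, reverse-transcribed, amplified and resolved by capillary electrophoresis; induction scored versus DMSO.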

Records with an inconclusive call do not appear. Activity calls are given as the source filed them. Rule for the calls, unless noted: active = hit-call score of the fitted dose curve at least 0.9, where 1 is the maximum; inactive = score below 0.9.

Sequence of Peroxisome proliferator-activated receptor gamma (Homo sapiens) (P37231 whole entry, looked up): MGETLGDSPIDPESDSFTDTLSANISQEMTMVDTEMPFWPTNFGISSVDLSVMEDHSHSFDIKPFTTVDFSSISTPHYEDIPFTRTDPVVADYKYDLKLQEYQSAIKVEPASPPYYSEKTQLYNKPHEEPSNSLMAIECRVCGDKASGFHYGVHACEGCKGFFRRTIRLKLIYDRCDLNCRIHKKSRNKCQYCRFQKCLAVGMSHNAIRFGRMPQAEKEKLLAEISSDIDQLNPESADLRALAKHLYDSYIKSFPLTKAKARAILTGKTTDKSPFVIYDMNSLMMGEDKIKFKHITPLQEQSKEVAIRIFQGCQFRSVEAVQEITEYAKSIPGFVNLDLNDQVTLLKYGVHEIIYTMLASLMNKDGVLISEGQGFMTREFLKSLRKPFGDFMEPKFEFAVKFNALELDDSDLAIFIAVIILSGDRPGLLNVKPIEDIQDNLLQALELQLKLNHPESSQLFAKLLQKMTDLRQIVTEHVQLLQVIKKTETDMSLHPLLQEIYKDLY
Sequence of human RAR-related Orphan Receptor beta (RORb), RORB (gene 6096) (Q92753 whole entry, looked up, the tested form may be a part): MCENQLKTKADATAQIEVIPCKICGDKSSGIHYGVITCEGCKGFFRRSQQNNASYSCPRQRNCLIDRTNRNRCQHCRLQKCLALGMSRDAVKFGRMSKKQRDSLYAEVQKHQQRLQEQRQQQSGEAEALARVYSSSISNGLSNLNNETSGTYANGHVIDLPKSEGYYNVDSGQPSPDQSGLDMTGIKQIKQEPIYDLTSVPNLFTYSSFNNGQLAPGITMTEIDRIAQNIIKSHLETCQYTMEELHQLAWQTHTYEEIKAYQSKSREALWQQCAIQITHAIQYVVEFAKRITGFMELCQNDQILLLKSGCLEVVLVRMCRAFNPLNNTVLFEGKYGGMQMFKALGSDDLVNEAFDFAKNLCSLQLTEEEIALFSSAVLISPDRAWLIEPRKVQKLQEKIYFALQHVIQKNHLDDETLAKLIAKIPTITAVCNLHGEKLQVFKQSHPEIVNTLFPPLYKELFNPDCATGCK
Sequence of Retinoic acid receptor RXR-alpha (Homo sapiens) (P19793 whole entry, looked up, the tested form may be a part): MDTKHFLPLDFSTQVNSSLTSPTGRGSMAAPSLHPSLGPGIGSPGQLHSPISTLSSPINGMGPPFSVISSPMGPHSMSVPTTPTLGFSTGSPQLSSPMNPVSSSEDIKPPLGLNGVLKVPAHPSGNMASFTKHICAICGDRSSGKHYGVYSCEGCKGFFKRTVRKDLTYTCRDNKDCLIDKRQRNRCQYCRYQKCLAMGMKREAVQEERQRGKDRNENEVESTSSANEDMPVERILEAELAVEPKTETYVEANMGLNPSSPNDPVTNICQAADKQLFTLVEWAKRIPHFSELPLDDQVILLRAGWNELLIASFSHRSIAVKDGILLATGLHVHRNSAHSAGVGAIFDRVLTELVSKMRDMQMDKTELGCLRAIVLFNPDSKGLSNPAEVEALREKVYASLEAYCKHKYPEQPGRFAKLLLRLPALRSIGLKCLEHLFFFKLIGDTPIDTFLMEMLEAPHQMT
Sequence of Cellular tumor antigen p53 (Homo sapiens) (P04637 whole entry, looked up): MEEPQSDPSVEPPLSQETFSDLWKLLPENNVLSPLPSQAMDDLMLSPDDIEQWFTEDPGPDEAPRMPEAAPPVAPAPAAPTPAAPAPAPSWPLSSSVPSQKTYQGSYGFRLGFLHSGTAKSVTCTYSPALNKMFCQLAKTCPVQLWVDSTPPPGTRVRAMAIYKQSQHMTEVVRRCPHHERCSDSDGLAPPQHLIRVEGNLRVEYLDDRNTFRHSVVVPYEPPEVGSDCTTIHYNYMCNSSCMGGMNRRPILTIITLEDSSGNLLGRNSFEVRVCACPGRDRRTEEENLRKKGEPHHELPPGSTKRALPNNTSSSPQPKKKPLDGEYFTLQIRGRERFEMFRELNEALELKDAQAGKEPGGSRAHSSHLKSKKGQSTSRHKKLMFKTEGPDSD
Sequence of human Peroxisome Proliferator-activated Receptor alpha (PPARa), PPARA (gene 5465) (Q07869 whole entry, looked up, the tested form may be a part): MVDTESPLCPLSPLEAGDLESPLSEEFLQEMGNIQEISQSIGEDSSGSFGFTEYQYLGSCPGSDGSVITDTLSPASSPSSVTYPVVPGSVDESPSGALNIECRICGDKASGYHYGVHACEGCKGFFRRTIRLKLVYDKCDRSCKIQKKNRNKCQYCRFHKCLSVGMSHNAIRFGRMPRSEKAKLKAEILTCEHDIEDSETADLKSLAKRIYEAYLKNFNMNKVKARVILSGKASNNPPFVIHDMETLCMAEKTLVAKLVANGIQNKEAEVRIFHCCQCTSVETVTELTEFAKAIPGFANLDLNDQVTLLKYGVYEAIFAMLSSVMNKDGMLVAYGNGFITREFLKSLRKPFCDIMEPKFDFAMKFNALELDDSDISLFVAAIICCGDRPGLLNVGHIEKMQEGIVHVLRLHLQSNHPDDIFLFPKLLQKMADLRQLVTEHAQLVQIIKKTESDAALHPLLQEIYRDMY
Sequence of human RAR-related Orphan Receptor gamma (RORg), RORC (gene 6097) (P51449 whole entry, looked up, the tested form may be a part): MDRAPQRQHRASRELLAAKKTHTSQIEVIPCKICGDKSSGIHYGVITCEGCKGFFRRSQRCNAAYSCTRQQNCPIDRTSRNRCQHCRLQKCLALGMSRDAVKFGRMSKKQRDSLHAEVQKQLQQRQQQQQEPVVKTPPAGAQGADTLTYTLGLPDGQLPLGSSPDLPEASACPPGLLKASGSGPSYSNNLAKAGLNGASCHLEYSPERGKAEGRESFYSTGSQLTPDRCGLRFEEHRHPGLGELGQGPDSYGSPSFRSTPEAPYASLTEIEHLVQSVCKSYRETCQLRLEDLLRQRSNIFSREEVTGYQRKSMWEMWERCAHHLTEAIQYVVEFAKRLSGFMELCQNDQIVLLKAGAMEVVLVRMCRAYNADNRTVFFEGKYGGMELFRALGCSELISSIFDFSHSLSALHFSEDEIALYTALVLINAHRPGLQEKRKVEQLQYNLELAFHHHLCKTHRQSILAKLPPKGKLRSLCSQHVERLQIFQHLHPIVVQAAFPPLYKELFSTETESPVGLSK
Sequence of human Retinoic Acid Receptor beta (RARb), RARB (gene 5915) (P10826 whole entry, looked up): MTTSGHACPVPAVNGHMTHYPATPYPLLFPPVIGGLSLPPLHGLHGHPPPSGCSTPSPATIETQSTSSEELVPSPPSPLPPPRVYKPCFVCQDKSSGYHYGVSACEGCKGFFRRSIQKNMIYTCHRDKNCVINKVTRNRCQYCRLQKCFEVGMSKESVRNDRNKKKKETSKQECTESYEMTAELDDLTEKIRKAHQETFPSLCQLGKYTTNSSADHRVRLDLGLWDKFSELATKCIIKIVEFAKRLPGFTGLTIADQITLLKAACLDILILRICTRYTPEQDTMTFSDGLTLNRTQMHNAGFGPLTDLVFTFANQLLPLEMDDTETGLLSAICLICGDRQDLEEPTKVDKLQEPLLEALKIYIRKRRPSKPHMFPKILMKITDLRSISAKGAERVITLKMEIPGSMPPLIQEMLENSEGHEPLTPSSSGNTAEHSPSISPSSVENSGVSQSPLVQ
Sequence of human Retinoic Acid Receptor gamma (RARg), RARG (gene 5916) (P13631 whole entry, looked up, the tested form may be a part): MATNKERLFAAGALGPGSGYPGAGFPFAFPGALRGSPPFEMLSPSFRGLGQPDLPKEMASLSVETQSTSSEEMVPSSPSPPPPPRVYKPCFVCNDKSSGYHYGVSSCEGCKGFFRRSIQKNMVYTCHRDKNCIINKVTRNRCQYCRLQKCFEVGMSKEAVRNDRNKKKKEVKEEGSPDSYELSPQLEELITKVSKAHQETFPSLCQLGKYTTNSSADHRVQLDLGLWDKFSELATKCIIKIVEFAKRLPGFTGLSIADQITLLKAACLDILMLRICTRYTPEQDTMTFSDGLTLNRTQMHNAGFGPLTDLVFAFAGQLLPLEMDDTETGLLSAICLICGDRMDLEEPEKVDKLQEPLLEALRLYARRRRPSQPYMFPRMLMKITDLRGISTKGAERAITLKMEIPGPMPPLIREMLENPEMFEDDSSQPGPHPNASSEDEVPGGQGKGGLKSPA
Sequence of Retinoic acid receptor alpha (Homo sapiens) (P10276 whole entry, looked up, the tested form may be a part): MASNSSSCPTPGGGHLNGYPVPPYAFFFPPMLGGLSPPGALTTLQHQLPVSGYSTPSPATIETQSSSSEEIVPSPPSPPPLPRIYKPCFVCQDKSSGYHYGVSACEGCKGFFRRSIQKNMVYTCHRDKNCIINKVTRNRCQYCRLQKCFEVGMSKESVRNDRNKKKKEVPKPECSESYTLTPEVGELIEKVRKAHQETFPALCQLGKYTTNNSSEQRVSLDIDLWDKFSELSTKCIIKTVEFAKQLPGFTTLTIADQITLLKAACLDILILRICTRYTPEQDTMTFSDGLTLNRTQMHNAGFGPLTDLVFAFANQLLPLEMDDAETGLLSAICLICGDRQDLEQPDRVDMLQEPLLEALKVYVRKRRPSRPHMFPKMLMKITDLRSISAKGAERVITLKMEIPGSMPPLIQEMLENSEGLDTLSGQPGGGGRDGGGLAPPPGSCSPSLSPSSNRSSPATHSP
Sequence of Nuclear receptor subfamily 1 group I member 2 (Homo sapiens) (O75469 whole entry, looked up, the tested form may be a part): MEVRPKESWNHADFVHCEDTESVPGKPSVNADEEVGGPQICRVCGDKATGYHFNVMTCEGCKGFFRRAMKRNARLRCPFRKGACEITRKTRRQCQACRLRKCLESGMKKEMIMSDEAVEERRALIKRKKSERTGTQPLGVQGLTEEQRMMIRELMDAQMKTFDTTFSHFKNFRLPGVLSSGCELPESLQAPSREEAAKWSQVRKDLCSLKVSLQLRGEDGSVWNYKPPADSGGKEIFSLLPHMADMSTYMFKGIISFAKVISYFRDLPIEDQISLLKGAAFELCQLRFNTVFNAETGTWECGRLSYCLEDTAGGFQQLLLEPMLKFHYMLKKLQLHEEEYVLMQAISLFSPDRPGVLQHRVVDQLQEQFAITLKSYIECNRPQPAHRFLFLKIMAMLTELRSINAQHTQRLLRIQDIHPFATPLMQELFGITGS

As for `CC(=O)OC[C@H]1O[C@@](COC(C)=O)(O[C@H]2O[C@H](COC(C)=O)[C@@H](OC(C)=O)[C@H](OC(C)=O)[C@H]2OC(C)=O)[C@@H](OC(C)=O)[C@@H]1OC(C)=O`, the compound was called inactive in [1], in test [2], in test [3], in [4], in test [5] and in test [6]. The result in test [7], in test [8], in test [9] and in test [10] was inactive.

As for `Cn1c(=O)cc(Oc2ccc(F)cc2F)c2cnc(NCC(C)(C)O)nc21`, the compound was classed as inactive in test [1], in test [2], in [5], in [6], in test [7] and in [9]. In addition, in test [10], the compound was classed as inactive. For the same compound, the AC50 (usually the concentration giving half of the maximal activity seen) is 41.7 µM (active) in [3], 1.4 µM (active) in [4] and 6.3 µM (active) in [11].

As for `CCn1nc(Cc2ccccc2)cc1C1CCN(C[C@H]2C[C@H](N(C)[C@@H](C(=O)O)C(C)C)C[C@@H]2c2cccc(F)c2)CC1`, the AC50 in test [1] was 51.5 µM (active); in test [3] it was 100 µM (active). Further, the compound was called inactive in test [2], in test [4], in test [5], in test [6], in test [7] and in test [9]. For the same compound, the compound was classed as inactive in test [11].

For the compound `CC(C)=CCC/C(C)=C\CO`, the AC50 is 100 µM (active) in test [1] and 36.5 µM (active) in test [11]. Further, the call in test [2], in test [3], in [4], in test [5], in test [6] and in test [7] was inactive. Moreover, the compound was classed as inactive in [8], in test [9] and in test [10].

On to `CN(C)c1ccc(N=NS(=O)(=O)O)cc1`, for which the AC50 in [1] is 54 µM (active); in test [2], 130 µM (active); in [4], 5.79 µM (active); in [6] it was 6.47 µM (active). Also, the call in test [3], in test [5], in test [7], in test [9] and in test [10] was inactive.

For `CCCCC(CC)COC(=O)c1ccc(C(=O)OCC(CC)CCCC)cc1` (configuration not stated), the compound was classed as inactive in test [1], in [2], in [3], in [4], in [5] and in test [6]. The outcome in test [7], in test [9], in test [12], in test [13], in test [14] and in test [15] was inactive. The compound was classed as inactive in [16].

As for `CCOCCOCCOCCO`, the compound was classed as inactive in test [1], in [2], in test [3], in [4], in test [5] and in [6]. Also, the outcome in [7], in [9], in [11] and in test [10] was inactive.

With `CC1=CC(=O)CC(C)(C)C1`, the outcome in test [1], in test [2], in [3], in test [4], in [5] and in test [6] was inactive. For the same compound, the result in test [7], in test [9] and in [15] was inactive.

Consider `CC(C)CCCCCCOC(=O)c1ccc(C(=O)OCCCCCCC(C)C)c(C(=O)OCCCCCCC(C)C)c1`, for which the result in test [1], in test [2], in [3], in test [4], in test [5] and in test [6] was inactive. In addition, the result in [7], in [9], in test [17], in test [12], in [13] and in test [11] was inactive. Also, the result in test [15] and in test [10] was inactive.

`CC(O)CN(CCN(CC(C)O)CC(C)O)CC(C)O` (configuration not stated): the compound was called inactive in [1], in test [2], in test [3], in [4], in [5] and in test [6]. In addition, the result in test [7], in [9], in test [17], in [16] and in test [10] was inactive.

Regarding `COc1ccc(-n2nc(C(F)F)cc2-c2ccc(S(C)=O)cc2)cc1` (configuration not stated), the outcome in [1], in test [2], in [3], in test [4], in [5] and in [6] was inactive. Also, the result in test [7], in [9], in [13], in [11], in test [18] and in [14] was inactive. Also, the call in test [10] was inactive.

Take `CC1(C)C(=O)N(Br)C(=O)N1Br`: the AC50 in [1] is 52.4 µM (active). The call in test [2], in test [3], in [4], in test [5], in test [6] and in [7] was inactive. Further, the result in test [9] was inactive.

Turning to `CCCCCCc1ccc(O)cc1O`, the AC50 in [1] is 24.3 µM (active); in [2], 50.9 µM (active); in test [4], 33.8 µM (active); in [5] it was 31.8 µM (active); in [6], 34.3 µM (active); in test [7] it was 32.2 µM (active). Also, the AC50 in test [11] is 31.2 µM (active). For the same compound, the compound was classed as inactive in test [3], in test [8] and in test [18].
